Measured values reported in PubChem BioAssay AID1159580 (chemical genetic matrix, 2015).
In all, about 5,500 compounds went through this assay and about 2,000 (36%) were called active. Not shown: some 18% with an inconclusive outcome. Cut-off read from the data, not from the text of the source: active = normalized growth mostly below about 0.91 (no sharp cut-off); inconclusive = no clear call, values can overlap the other calls; inactive = mostly above about 0.92. Some of the results follow.

Assay: chemical genetic growth profiling, strain panel (AID 1159580);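 note: tested at 20 µM; growth read once vehicle control cultures reached saturation at 30 °C; 1 = growth at the plate median or of vehicle wells; lower values mean less growth of the strain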
Conditions: S. cerevisiae deletion strains, growth OD

Measured: normalized growth

COC(=O)[C@@H]1OC(=O)C2OC23[C@@]1(C)CCC1[C@]2(C)C(C[C@H](O)[C@]13C)C(C)(C)[C@H](OC(C)=O)C[C@@H]2OC(C)=O (some centres not stated)
inactive: locus YAL021C, strain ccr4, hits give low values 1.01 | locus YAL026C, strain drs2, hits give low values 1.01 | locus YAL030W, strain snc1, hits give low values 1.01 | locus YBL061C, strain skt5, hits give low values 1.01 | locus YBR009C, strain hhf1, hits give low values 1.03 | locus YBR021W, strain FUR4, hits give low values 1.01 | locus YBR023C, strain chs3, hits give low values 1.02 | locus YBR171W, strain sec66, hits give low values 1.02 | locus YBR229C, strain ROT2, hits give low values 1.01 | locus YBR231C, strain swc5, hits give low values 1.01 | locus YBR279W, strain paf1, hits give low values 1.02 | locus YCL011C, strain gbp2, hits give low values 1 | locus YCL016C, strain dcc1, hits give low values 1.02 | locus YCL029C, strain bik1, hits give low values 0.999 | locus YCL061C, strain MRC1, hits give low values 1.02 | locus YCL069W, strain vba3, hits give low values 1.01 | locus YCR088W, strain abp1, hits give low values 1.02 | locus YDL005C, strain med2, hits give low values 1.02 | locus YDL035C, strain GPR1, hits give low values 1.04 | locus YDL040C, strain nat1, hits give low values 1.01 | locus YDL074C, strain BRE1, hits give low values 1.04 | locus YDL101C, strain DUN1, hits give low values 1 | locus YDL134C, strain PPH21, hits give low values 1 | locus YDL185W, strain tfp1, hits give low values 1 | locus YDL192W, strain arf1, hits give low values 1.01 | locus YDR001C, strain nth1, hits give low values 1.01 | locus YDR069C, strain doa4, hits give low values 1.03 | locus YDR101C, strain arx1, hits give low values 1 | locus YDR137W, strain rgp1, hits give low values 1.05 | locus YDR159W, strain sac3, hits give low values 1.01 | locus YDR162C, strain NBP2, hits give low values 1.02 | locus YDR195W, strain ref2 0.98 | locus YDR297W, strain sur2, hits give low values 1.01 | locus YDR318W, strain mcm21, hits give low values 1.01 | locus YDR334W, strain swr1, hits give low values 1.02 | locus YDR335W, strain msn5, hits give low values 1.05 | locus YDR388W, hits give low values 0.989 | locus YDR392W, strain spt3, hits give low values 1.03 | locus YDR502C, strain sam2, hits give low values 0.993 | locus YEL003W, strain gim4, hits give low values 1.02 | locus YEL037C, strain rad23, hits give low values 1.01 | locus YEL061C, strain CIN8 (second series), hits give low values 1.02 | locus YEL061C, strain CIN8, hits give low values 1.01 | locus YER015W, strain faa2, hits give low values 1.02 | locus YER016W, strain bim1, hits give low values 1.01 | locus YER110C, hits give low values 0.995 | locus YER111C, strain swi4, hits give low values 1.01 | locus YER155C, strain BEM2 (second series), hits give low values 1.02 | locus YER155C, strain BEM2, hits give low values 1 | locus YER167W, strain BCK2, hits give low values 1.02 | locus YFR010W, strain ubp6, hits give low values 1.01 | locus YGL078C, strain dbp3, hits give low values 0.994 | locus YGL086W, strain mad1, hits give low values 1 | locus YGL167C, strain pmr1, hits give low values 1.02 | locus YGL173C, strain kem1, hits give low values 1.01 | locus YGL227W, strain vid30, hits give low values 1.03 | locus YGL240W, strain doc1, hits give low values 1.04 | locus YGL248W, strain PDE1, hits give low values 1.01 | locus YGL253W, strain hxk2, hits give low values 1.02 | locus YGR135W, strain pre9, hits give low values 0.981 | locus YGR252W, strain gcn5, hits give low values 0.989 | locus YHR013C, strain ard1, hits give low values 1.02 | locus YHR027C, strain rpn1, hits give low values 1.02 | locus YHR030C, strain SLT2, hits give low values 0.999 | locus YHR079C, strain IRE1 (second series), hits give low values 1.01 | locus YHR079C, strain IRE1, hits give low values 0.977 | locus YHR094C, strain hxt1, hits give low values 0.995 | locus YHR129C, strain ARP1, hits give low values 1.01 | locus YHR142W, strain chs7, hits give low values 1.02 | locus YHR200W, strain rpn10, hits give low values 0.987 | locus YIL066C, strain RNR3, hits give low values 1.03 | locus YIL073C, strain SPO22, hits give low values 1.05 | locus YIL125W, strain kgd1, hits give low values 0.998 | locus YIR030C, strain dcg1, hits give low values 1.01 | locus YJL092W, strain hpr5, hits give low values 1.02 | locus YJL095W, strain BCK1 (second series), hits give low values 1.02 | locus YJL095W, strain BCK1, hits give low values 1 | locus YJL115W, strain asf1, hits give low values 1.02 | locus YJL129C, strain trk1, hits give low values 1 | locus YJL134W, strain LCB3, hits give low values 1.01 | locus YJL154C, strain vps35, hits give low values 1.01 | locus YJL164C, strain tpk1, hits give low values 1.02 | locus YJL166W, strain qcr8, hits give low values 1.01 | locus YJL168C, strain set2, hits give low values 0.991 | locus YJL187C, strain SWE1 (second series), hits give low values 1 | locus YJL187C, strain SWE1, hits give low values 1 | locus YJR043C, strain POL32, hits give low values 1.01 | locus YJR066W, strain TOR1, hits give low values 0.906 | locus YKL009W, strain mrt4, hits give low values 1 | locus YKL068W, hits give low values 1.01 | locus YKL085W, strain MDH1 (second series), hits give low values 1 | locus YKL085W, strain MDH1, hits give low values 1 | locus YKL160W, strain elf1, hits give low values 1.02 | locus YKL190W, strain CNB1, hits give low values 1.01 | locus YKR001C, strain vps1, hits give low values 0.98 | locus YKR026C, strain gcn3, hits give low values 1.01 | locus YKR091W, strain srl3, hits give low values 1.01 | locus YLL001W, strain dnm1, hits give low values 1.02 | locus YLL026W, hits give low values 1.01 | locus YLL041C, strain sdh2, hits give low values 1 | locus YLR027C, strain aat2, hits give low values 1.02 | locus YLR039C, strain RIC1, hits give low values 1.03 | locus YLR058C, strain SHM2, hits give low values 1.02 | locus YLR102C, strain apc9, hits give low values 0.997 | locus YLR113W, strain HOG1, hits give low values 1.04 | locus YLR221C, strain rsa3, hits give low values 1.01 | locus YLR258W, strain gsy2, hits give low values 1.01 | locus YLR262C, strain YPT6 (second series), hits give low values 1 | locus YLR268W, strain sec22, hits give low values 1.02 | locus YLR320W, strain mms22, hits give low values 1.02 | locus YLR330W, strain CHS5, hits give low values 1.01 | locus YLR342W, strain FKS1, hits give low values 1.01 | locus YLR357W, strain rsc2, hits give low values 1.02 | locus YLR370C, strain arc18, hits give low values 1.02 | locus YLR371W, strain rom2, hits give low values 1 | locus YLR384C, strain iki3, hits give low values 1 | locus YLR418C, strain cdc73, hits give low values 1.01 | locus YML016C, strain PPZ1, hits give low values 1 | locus YML032C, strain rad52, hits give low values 0.994 | locus YML120C, strain ndi1, hits give low values 1.01 | locus YML124C, strain tub3, hits give low values 1 | locus YMR058W, strain fet3, hits give low values 1.02 | locus YMR078C, strain ctf18, hits give low values 1 | locus YMR125W, strain sto1, hits give low values 1.01 | locus YMR129W, hits give low values 1 | locus YMR205C, strain PFK2, hits give low values 1.02 | locus YMR223W, strain ubp8, hits give low values 0.99 | locus YMR231W, strain pep5, hits give low values 1 | locus YMR263W, strain SAP30, hits give low values 1.01 | locus YMR307W, strain GAS1, hits give low values 1 | locus YNL067W, strain RPL9B, hits give low values 1 | locus YNL071W, strain lat1, hits give low values 1.01 | locus YNL183C, strain NPR1, hits give low values 0.938 | locus YNL209W, strain ssb2, hits give low values 1.01 | locus YNL233W, strain BNI4, hits give low values 1 | locus YNL248C, strain rpa49, hits give low values 1.01 | locus YNL250W, strain rad50, hits give low values 0.989 | locus YNL271C, strain bni1, hits give low values 1.01 | locus YNL298W, strain CLA4, hits give low values 1 | locus YNL307C, strain MCK1, hits give low values 0.998 | locus YNL322C, strain KRE1 (second series), hits give low values 1.02 | locus YNR049C, strain mso1, hits give low values 1.02 | locus YNR052C, strain pop2, hits give low values 0.993 | locus YOL006C, strain TOP1, hits give low values 1.08 | locus YOL012C, strain htz1 1.19 | locus YOL147C, strain pex11, hits give low values 1 | locus YOR001W, strain rrp6, hits give low values 1 | locus YOR061W, strain CKA2, hits give low values 1.03 | locus YOR069W, strain VPS5, hits give low values 1.01 | locus YOR070C, strain gyp1, hits give low values 1.02 | locus YOR080W, strain dia2, hits give low values 1 | locus YOR083W, strain WHI5, hits give low values 1.02 | locus YOR106W, strain vam3, hits give low values 1.03 | locus YOR136W, strain idh2, hits give low values 0.994 | locus YOR144C, strain elg1, hits give low values 0.996 | locus YOR184W, strain ser1, hits give low values 1.03 | locus YOR231W, strain MKK1, hits give low values 0.989 | locus YOR265W, strain rbl2, hits give low values 0.995 | locus YOR270C, strain vph1, hits give low values 0.986 | locus YOR290C, strain snf2, hits give low values 1.04 | locus YOR316C, strain cot1, hits give low values 0.996 | locus YPL051W, strain arl3, hits give low values 1.02 | locus YPL078C, strain atp4, hits give low values 1.03 | locus YPL106C, strain sse1, hits give low values 1.04 | locus YPL240C, strain hsp82, hits give low values 1.01 | locus YPL241C, strain CIN2, hits give low values 1.01 | locus YPL256C, strain CLN2, hits give low values 0.979 | locus YPR119W, strain clb2, hits give low values 1 | locus YPR141C, strain kar3, hits give low values 1.01 | locus YPR163C, strain tif3, hits give low values 0.996 | locus YPR167C, strain met16, hits give low values 1 | strain wtn01, hits give low values 1
